Experimental data reported in PubChem BioAssay (EPA / NIEHS).
More than one record can exist for a structure, and the calls need not agree. Calls of active or inactive are those of the source. The calls were made as follows: active = hit-call score of the fitted dose curve at least 0.9, where 1 is the maximum; inactive = score below 0.9.

Assays:
[1] = BSK_3C_TissueFactor: BioMAP Diversity Plus: 3C Assay for Tissue Factor Biomarker Activity (AID 2282997); settings: BioMAP 3C HUVEC, tissue factor biomarker readout; actives raise or lower the signal
Outline: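 Tissue Factor measured by ELISA, 24 h after treatment of primary HUVEC in the BioMAP 3C setting.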

[2] = BSK_3C_uPAR: BioMAP Diversity Plus: 3C Assay for Urokinase-type plasminogen activator receptor (uPAR) Biomarker Activity (AID 2282998); settings: BioMAP 3C HUVEC, uPAR biomarker ELISA; actives raise or lower the signal
Outline: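 Dose primary human umbilical vein endothelial cells, incubate 24 h, measure cell-surface uPAR by ELISA, then fit the signal in both directions against the DMSO negative control.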

[3] = BSK_4H_Eotaxin3: BioMAP Diversity Plus: 4H Assay for Eotaxin 3 Biomarker Activity (AID 2283000); settings: primary human endothelial cells (HUVEC); actives raise or lower the signal;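 also: CCL26 protein level quantified by ELISA in parallel with SRB cytotoxicity check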
Outline: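 Eotaxin-3 (CCL26) levels were measured by ELISA in HUVEC primary cultures 24 h post-dosing. Gain or loss of signal was fitted in both directions, with DMSO serving as baseline and negative control.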

[4] = read-out: Intercellular Adhesion Molecule 1 (ICAM1), ICAM1 (gene 3383); test: BSK_3C_ICAM1: BioMAP Diversity Plus: 3C Assay for Intercellular Adhesion Molecule 1 (ICAM1) Biomarker Activity (AID 2283003); settings: primary human endothelial cells (HUVEC); actives raise or lower the signal
Outline: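 ELISA read-out of ICAM-1; HUVEC (primary human), 3C system, 24 h post-dosing; bidirectional fit vs DMSO baseline.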

[5] = BSK_3C_Proliferation: Cell Proliferation Assessment in the BioMAP Diversity Plus: 3C Assay (AID 2283006); settings: primary human endothelial cells (HUVEC)
Outline: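 HUVEC, sub-confluent; 48 h chemical exposure; 10% TCA fix, 0.1% SRB stain, A560 total protein. Gain or loss of signal fitted both directions vs DMSO control.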

[6] = read-out: E-selectin (Homo sapiens) (UniProt P16581); test: BSK_3C_Eselectin: BioMAP Diversity Plus: 3C Assay for Eselectin Biomarker Activity (AID 2283015); settings: primary human endothelial cells (HUVEC); actives raise or lower the signal;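 also: cell surface E-selectin protein quantified by ELISA 24 h after dosing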
Outline: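 Primary human umbilical vein endothelial cells (3C system), read 24 h after compound addition; E-selectin measured by ELISA. Bidirectional curve fitting against DMSO baseline; cytotoxicity by parallel SRB total-protein staining.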

[7] = read-out: Interleukin-1 alpha (IL1a), IL1A (gene 3552); test: BSK_BE3C_IL1a: BioMAP Diversity Plus: BE3C Assay for Interleukin-1 alpha (IL1a) Biomarker Activity (AID 2283016); settings: primary human bronchial epithelial cells; actives raise or lower the signal
Outline: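 ELISA read-out of IL-1a from human lung bronchial epithelial primary cells, 24 h post-dose. Gain or loss of signal fitted relative to DMSO negative control.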

[8] = read-out: Monocyte Chemoattractant Protein-1 (MCP1), CCL2 (gene 6347); test: BSK_3C_MCP1: BioMAP Diversity Plus: 3C Assay for Monocyte Chemoattractant Protein-1 (MCP1) Biomarker Activity (AID 2283017); settings: primary human endothelial cells (HUVEC); actives raise or lower the signal
Outline: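 Human umbilical vein endothelial cells (3C system) exposed to chemicals for 24 h; MCP-1 quantified by ELISA against the DMSO baseline with bidirectional fitting, and parallel SRB staining used to assess cytotoxicity.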

[9] = read-out: Monocyte Chemoattractant Protein-1 (MCP1), CCL2 (gene 6347); test: BSK_4H_MCP1: BioMAP Diversity Plus: 4H Assay for Monocyte Chemoattractant Protein-1 (MCP1) Biomarker Activity (AID 2283018); settings: primary human endothelial cells (HUVEC); actives raise or lower the signal
Outline: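 HUVEC primary cells, 24 h post-dose, MCP-1 by ELISA. Gain or loss of signal fitted bidirectionally vs DMSO baseline. Cytotoxicity: SRB stain (0.1% after 10% TCA fixation), read 560 nm, parallel cultures.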

[10] = read-out: Human Leukocyte Antigen - DR isotype (HLADR), HLA-DRA (gene 3122); test: BSK_3C_HLADR: BioMAP Diversity Plus: 3C Assay for Human Leukocyte Antigen - DR isotype (HLADR) Biomarker Activity (AID 2283019); settings: primary human endothelial cells (HUVEC); actives raise or lower the signal;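 also: ELISA of cell-surface HLA-DR on HUVEC 24 h after dosing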
Outline: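 HUVEC monoculture, HLA-DR measured by ELISA 24 h after chemical dosing. Fitted bidirectionally against DMSO baseline; parallel SRB staining assessed cytotoxicity, with 3C proliferation read by SRB at 48 h.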

[11] = read-out: Interleukin-8 (IL8), CXCL8 (gene 3576); test: BSK_3C_IL8: BioMAP Diversity Plus: 3C Assay for Interleukin-8 (IL8) Biomarker Activity (AID 2283020); settings: primary human endothelial cells (HUVEC); actives raise or lower the signal
Outline: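 HUVEC, 3C stimulation; 24 h compound exposure; IL-8 read by ELISA; gain or loss of signal fitted relative to DMSO control.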

[12] = read-out: Monokine induced gamma interferon (MIG), CXCL9 (gene 4283); test: BSK_3C_MIG: BioMAP Diversity Plus: 3C Assay for Monokine induced gamma interferon (MIG) Biomarker Activity (AID 2283021); settings: primary human endothelial cells (HUVEC); actives raise or lower the signal
Outline: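 HUVEC, 3C system; 24 h chemical exposure; MIG by ELISA; bidirectional fit vs DMSO baseline.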

[13] = read-out: Matrix Metallopeptidase 1 (MMP1), MMP1 (gene 4312); test: BSK_BE3C_MMP1: BioMAP Diversity Plus: BE3C Assay for Matrix Metallopeptidase 1 (MMP1) Biomarker Activity (AID 2283024); settings: primary human bronchial epithelial cells; actives raise or lower the signal
Outline: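 ELISA read-out of MMP1 in human lung bronchial epithelial primary cultures, 24 h post-dose; bidirectional curve fit vs DMSO baseline, gain or loss of signal scored.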

[14] = read-out: Pselectin, SELP (gene 6403); test: BSK_4H_Pselectin: BioMAP Diversity Plus: 4H Assay for Pselectin Biomarker Activity (AID 2283026); settings: primary human endothelial cells (HUVEC); actives raise or lower the signal
Outline: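 HUVEC, 24 h chemical exposure; P-selectin read by ELISA. Bidirectional curve fit vs DMSO baseline; gain or loss of signal scored.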

[15] = BSK_4H_SRB: Viability Assessment in the BioMAP Diversity Plus: 4H Assay (AID 2283027); settings: primary human endothelial cells (HUVEC);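 also: cells exposed to compound for 24 h before staining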
Outline: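 Cytotoxicity read-out in primary human endothelial cells: after 24 h compound exposure, cells were TCA-fixed (10%), stained with 0.1% SRB and absorbance taken at 560 nm. Values fitted in both directions relative to DMSO.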

[16] = BSK_BE3C_SRB: Viability Assessment in the BioMAP Diversity Plus: BE3C Assay (AID 2283028); settings: primary human bronchial epithelial cells
Outline: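 Human bronchial epithelial primary cells in confluent culture, 24 h after chemical dosing; total protein by 0.1% SRB staining after 10% TCA fixation, read at 560 nm. Bidirectional fitting versus DMSO baseline.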

[17] = read-out: Thrombomodulin, THBD (gene 7056); test: BSK_3C_Thrombomodulin: BioMAP Diversity Plus: 3C Assay for Thrombomodulin Biomarker Activity (AID 2283029); settings: primary human endothelial cells (HUVEC); actives raise or lower the signal
Outline: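 HUVEC, 3C conditions; compound 24 h; thrombomodulin by ELISA; bidirectional curve fit vs DMSO baseline; parallel SRB total-protein staining for cytotoxicity.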

[18] = read-out: Urokinase-type plasminogen activator receptor (uPAR), PLAUR (gene 5329); test: BSK_4H_uPAR: BioMAP Diversity Plus: 4H Assay for Urokinase-type plasminogen activator receptor (uPAR) Biomarker Activity (AID 2283030); settings: primary human endothelial cells (HUVEC); actives raise or lower the signal
Outline: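 Human umbilical vein endothelial cells in the 4H system, 24 h after chemical dosing. Cell-surface uPAR measured by ELISA, fitted in both directions versus DMSO; cytotoxicity checked by SRB total protein in parallel cultures.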

[19] = read-out: Vascular endothelial growth factor receptor 2 (Homo sapiens) (UniProt P35968); test: BSK_4H_VEGFRII: BioMAP Diversity Plus: 4H Assay for Vascular endothelial growth factor receptor 2 (VEGFR2) Biomarker Activity (AID 2283031); settings: primary human endothelial cells (HUVEC); actives raise or lower the signal;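 as to AC50: cell-surface VEGFR2 protein level quantified by ELISA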
Outline: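 Primary human umbilical vein endothelial cells (4H system), 24 h exposure; cell-surface VEGFR2 measured by ELISA. Bidirectional fitting versus DMSO; cytotoxicity checked in parallel by SRB total-protein staining.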

[20] = read-out: Human Leukocyte Antigen - DR isotype (HLADR), HLA-DRA (gene 3122); test: BSK_BE3C_HLADR: BioMAP Diversity Plus: BE3C Assay for Human Leukocyte Antigen - DR isotype (HLADR) Biomarker Activity (AID 2283032); settings: primary human bronchial epithelial cells; actives raise or lower the signal
Outline: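 Primary human bronchial epithelial cells (BE3C); 24 h chemical exposure; HLA-DR by ELISA; bidirectional curve fit vs DMSO baseline.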

[21] = read-out: Vascular cell adhesion molecule 1 (VCAM1), VCAM1 (gene 7412); test: BSK_4H_VCAM1: BioMAP Diversity Plus: 4H Assay for Vascular cell adhesion molecule 1 (VCAM1) Biomarker Activity (AID 2283033); settings: primary human endothelial cells (HUVEC); actives raise or lower the signal;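 also: cell-surface VCAM-1 protein measured by ELISA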
Outline: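 HUVEC, 24 h post-dose; VCAM-1 by ELISA. Bidirectional curve fit vs DMSO baseline. Parallel SRB total-protein stain (0.1% SRB after 10% TCA fixation, 560 nm) for cytotoxicity.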

[22] = read-out: Interferon-gamma inducible Protein 10 (IP10), CXCL10 (gene 3627); test: BSK_BE3C_IP10: BioMAP Diversity Plus: BE3C Assay for Interferon-gamma inducible Protein 10 (IP10) Biomarker Activity (AID 2283034); settings: primary human bronchial epithelial cells; actives raise or lower the signal
Outline: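 ELISA readout of IP-10 in BE3C system: primary human bronchial epithelial cells, 24 h post-dosing; bidirectional curve fit vs DMSO baseline.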

[23] = read-out: Plasminogen activator inhibitor-1 (PAI1), SERPINE1 (gene 5054); test: BSK_BE3C_PAI1: BioMAP Diversity Plus: BE3C Assay for Plasminogen activator inhibitor-1 (PAI1) Biomarker Activity (AID 2283037); settings: primary human bronchial epithelial cells; actives raise or lower the signal
Outline: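 ELISA read-out of PAI-1 from human bronchial epithelial primary cells, 24 h post-dosing; bidirectional curve fit vs DMSO baseline, gain or loss of signal scored.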

[24] = read-out: urokinase plasminogen activator (uPA), PLAU (gene 5328); test: BSK_BE3C_uPA: BioMAP Diversity Plus: BE3C Assay for urokinase plasminogen activator (uPA) Biomarker Activity (AID 2283038); settings: primary human bronchial epithelial cells; actives raise or lower the signal;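 also: uPA protein level quantified by ELISA in cell cultures; uPA read one day after compound addition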
Outline: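 Primary human bronchial epithelial cells, uPA measured by ELISA 24 h after dosing. Bidirectional change relative to DMSO; cytotoxicity checked in parallel cultures by sulforhodamine B total-protein staining.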

[25] = read-out: Urokinase-type plasminogen activator receptor (uPAR), PLAUR (gene 5329); test: BSK_BE3C_uPAR: BioMAP Diversity Plus: BE3C Assay for Urokinase-type plasminogen activator receptor (uPAR) Biomarker Activity (AID 2283039); settings: primary human bronchial epithelial cells; actives raise or lower the signal;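 also: cells exposed to compound for one day before measurement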
Outline: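 ELISA readout of uPAR on human lung primary bronchial epithelial cells, 24 h post-dosing. Bidirectional curve fit relative to DMSO vehicle baseline; gain or loss of signal both scored.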

[26] = read-out: Interleukin-6 (IL6), IL6 (gene 3569); test: BSK_CASM3C_IL6: BioMAP Diversity Plus: CASM3C Assay for Interleukin-6 (IL6) Biomarker Activity for (AID 2283040); settings: primary human coronary artery smooth muscle cells; actives raise or lower the signal
[27] = read-out: Tissue plasminogen activator (tPA), PLAT (gene 5327); test: BSK_BE3C_tPA: BioMAP Diversity Plus: BE3C Assay for Tissue plasminogen activator (tPA) Biomarker Activity (AID 2283041); settings: primary human bronchial epithelial cells; actives raise or lower the signal;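 also: tPA level quantified by ELISA one day after compound addition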
Outline: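 ELISA read-out of tPA on human primary bronchial epithelial cells, 24 h post-dosing; bidirectional fit vs DMSO negative control/baseline.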

[28] = read-out: Interleukin-8 (IL8), CXCL8 (gene 3576); test: BSK_CASM3C_IL8: BioMAP Diversity Plus: CASM3C Assay for Interleukin-8 (IL8) Biomarker Activity (AID 2283042); settings: primary human coronary artery smooth muscle cells; actives raise or lower the signal;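 also: IL-8 protein level quantified by ELISA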

Measured: AC50

Sequence of E-selectin (Homo sapiens) (P16581 whole entry, looked up): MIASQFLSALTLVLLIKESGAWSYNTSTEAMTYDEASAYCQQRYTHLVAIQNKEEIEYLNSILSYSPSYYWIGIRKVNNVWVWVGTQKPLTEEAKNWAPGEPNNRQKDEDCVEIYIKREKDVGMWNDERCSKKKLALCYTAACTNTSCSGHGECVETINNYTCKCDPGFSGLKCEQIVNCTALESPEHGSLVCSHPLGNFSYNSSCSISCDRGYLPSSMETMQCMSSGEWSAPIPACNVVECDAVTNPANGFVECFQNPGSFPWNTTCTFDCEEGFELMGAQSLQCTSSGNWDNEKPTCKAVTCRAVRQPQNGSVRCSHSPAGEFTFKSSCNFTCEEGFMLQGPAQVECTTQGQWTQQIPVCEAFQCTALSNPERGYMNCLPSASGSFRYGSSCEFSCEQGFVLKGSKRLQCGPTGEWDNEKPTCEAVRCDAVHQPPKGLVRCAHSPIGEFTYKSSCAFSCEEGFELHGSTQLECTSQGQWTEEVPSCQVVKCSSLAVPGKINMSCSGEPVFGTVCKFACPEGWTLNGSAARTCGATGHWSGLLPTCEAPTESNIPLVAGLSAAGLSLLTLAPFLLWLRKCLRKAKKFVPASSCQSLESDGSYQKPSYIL

CCCC[N+](CCCC)(CCCC)CCCC
active: [13] 3.97 µM | [19] 2.14 µM
inactive: [1] | [2] | [3] | [4] | [5] | [6] | [7] | [8] | [9] | [10] | [11] | [12] | [13] | [14] | [15] | [16] | [17] | [18] | [19] | [20] | [21] | [22] | [23] | [24] | [25] | [26] | [27] | [28]
